Source: PubChem BioAssay (EPA / NIEHS)
Records with an inconclusive call do not appear. Activity calls are given as the source filed them. The calls were made as follows, unless noted: active = hit-call score of the fitted dose curve at least 0.9, where 1 is the maximum; inactive = score below 0.9.

Tests used:
[1] = CCTE_Mundy_HCI_Cortical_Synap_Neur_Matur_NeuriteLength: CCTE's Synaptogenesis and Neurite Maturation Assay in rat cortical cells for Neurite Length, Mundy Lab (AID 2284214)
Procedure, shortened: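 Cultures of rat primary cortical cells received chemical at DIV 7 and were fixed at DIV 12, after glial arrest with AraC at DIV 5. Neurite length was measured by automated imaging of MAP2 immunofluorescence.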

[2] = CCTE_Mundy_HCI_Cortical_Synap_Neur_Matur_NeuriteSpotCountPerNeuron: CCTE's Synaptogenesis and Neurite Maturation Assay in rat cortical cells for Neurite Spot Count per Neuron Count, Mundy Lab (AID 2284215)
Procedure, shortened: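 Read-out: neurite-associated synaptophysin puncta per neuron, imaged by high-content analysis after MAP2, synaptophysin and Hoechst staining. Rat primary cortical cultures, dosed DIV 7 through DIV 12; DMSO served as baseline.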

[3] = CCTE_Mundy_HCI_Cortical_Synap_Neur_Matur_SynapseCount: CCTE's Synaptogenesis and Neurite Maturation Assay in rat cortical cells for Synapse Count, Mundy Lab (AID 2284218)
Procedure, shortened: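 Cells were plated, allowed 2 hr to attach, treated with AraC at DIV 5, then exposed to chemicals from DIV 7 until DIV 12. After fixation and MAP2/synaptophysin immunolabelling, synapses per neuron were quantified by automated imaging against DMSO.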

[4] = CCTE_Mundy_HCI_hN2_NOG_NeuriteLength: CCTE's Neurite Outgrowth Assay in human hN2 cells for Neurite Length, Mundy Lab (AID 2284220; active = hit-call score of the fitted dose curve at least 0.9, where 1 is the maximum)
Procedure, shortened: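 Plate hNP1-derived neurons, then add chemical 2 h later as a 1/10 dilution. Stain with anti-βIII-tubulin then Alexa Fluor-488 secondary, and image automatically to measure neurite length.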

[5] = CCTE_Mundy_HCI_hN2_NOG_NeuronCount: CCTE's Neurite Outgrowth Assay in human hN2 cells for Neuron Count, Mundy Lab (AID 2284221; active = hit-call score of the fitted dose curve at least 0.9, where 1 is the maximum)
Procedure, shortened: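 Read-out is the number of betaIII-tubulin-positive neurons imaged by automated high-content analysis, with DMSO as negative control.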

[6] = CCTE_Mundy_HCI_Cortical_Synap_Neur_Matur_NeuriteCount: CCTE's Synaptogenesis and Neurite Maturation Assay in rat cortical cells for Neurite Count, Mundy Lab (AID 2284222)
Procedure, shortened: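 Chemical exposure runs DIV 7–12 in rat cortical cultures, glia suppressed by AraC at DIV 5; measurement is at DIV 12. Imaging-derived neurite counts are fitted against DMSO baseline.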

[7] = CCTE_Mundy_HCI_Cortical_Synap_Neur_Matur_CellBodySpotCount: CCTE's Synaptogenesis and Neurite Maturation Assay in rat cortical cells for Cell Body Spot Count, Mundy Lab (AID 2284223)
Procedure, shortened: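 Read-out: cell body-associated synaptophysin puncta per neuron, imaged after MAP2, synaptophysin and Hoechst staining. Rat cortical cells, AraC DIV 5, chemical dosing DIV 7, fixation DIV 12. Activity fitted in positive direction relative to DMSO baseline.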

[8] = CCTE_Mundy_HCI_hNP1_Pro_ResponderAvgInten: CCTE's Proliferation Assay in human neuroprogenitor cells, Mundy Lab (AID 2284224; active = hit-call score of the fitted dose curve at least 0.9, where 1 is the maximum)
Procedure, shortened: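 Proliferation was scored as BrdU labelling intensity in human neural progenitors derived from WA09 embryonic cells, measured 26.25 hours after chemical dosing. Activity was fitted relative to DMSO.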

[9] = CCTE_Mundy_HCI_Cortical_NOG_NeuronCount: CCTE's Neurite Outgrowth Assay in rat cortical cells for Neuron Count, Mundy Lab (AID 2284236; active = hit-call score of the fitted dose curve at least 0.9, where 1 is the maximum;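 also: neurons counted by imaging betaIII-tubulin and Hoechst stained cortical cells; cells exposed to compound for about 48 hours before fixation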)
Procedure, shortened: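 Read-out: neuron number by high-content imaging of betaIII-tubulin (Alexa Fluor-488) and Hoechst-labelled rat primary cortical cells.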

[10] = CCTE_Mundy_HCI_Cortical_NOG_BPCount: CCTE's Neurite Outgrowth Assay in rat cortical cells for Branch Point Count, Mundy Lab (AID 2284237);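 also: branch points counted about two days after chemical exposure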
Procedure, shortened: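 Measured 50.33 h after dosing, this morphology endpoint uses rat primary cortical cultures labelled for betaIII-tubulin. Branch points are quantified by high-content imaging, with DMSO as negative control and baseline.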

[11] = CCTE_Mundy_HCI_hNP1_Casp3_7: CCTE's Caspase-Glo 3/7 Assay in human neuroprogenitor cells for Apoptosis, Mundy Lab (AID 2284240)
Procedure, shortened: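 Apoptosis is scored by activated caspase-3/7 luminescence in WA09-derived neural progenitor cells, measured 26.5 h after chemical dosing. Values represent gain of signal relative to DMSO vehicle.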

[12] = CCTE_Mundy_HCI_hNP1_CellTiter: CCTE's Cell Titer-Glo 2 Assay in human neuroprogenitor cells for Viability, Mundy Lab (AID 2284241; active = hit-call score of the fitted dose curve at least 0.9, where 1 is the maximum;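 also: a hit is a drop in ATP luminescence versus DMSO meaning reduced viability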)
Procedure, shortened: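 Human neural progenitor cells (hNP1, WA09-derived) were plated on poly-L-ornithine/laminin and grown 40 to 44 hours at 37 °C, 5% CO2 before chemical addition. Twenty-four hours later, ATP was measured by CellTiter-Glo luminescence; loss of signal versus DMSO indicates reduced viability.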

[13] = CCTE_Mundy_HCI_Cortical_Synap_Neur_Matur_NeuronCount: CCTE's Synaptogenesis and Neurite Maturation Assay in rat cortical cells for Neuron Count, Mundy Lab (AID 2284242; active = hit-call score of the fitted dose curve at least 0.9, where 1 is the maximum;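 also: neuron number from Hoechst nuclei and MAP2 staining by high-content imaging; hits reduce neuron count versus DMSO baseline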)
Procedure, shortened: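 Cortical cells from rat are plated, treated with AraC at DIV 5, and exposed to test chemicals with a media change at DIV 7. At DIV 12 they are fixed and immunostained (MAP2, synaptophysin), and imaged neuron counts are compared against DMSO controls.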

[14] = IUF_NPC2c_oligodendrocyte_migration_120hr: Leibniz Research Institute for Environmental Medicine (IUF) 120-hour Neural Progenitor Cell Migration Assay for Oligodendrocyte Migration (NPC2c) (AID 2284297);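 also: O4-positive oligodendrocyte migration distance divided by radial glia migration distance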
Procedure, shortened: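 hNPC spheres (GW 16-19 cortex), PDL/laminin, DMEM/F12 3:1 + 1% N2, 37C. Dosing day 0–5, half feed day 3, DMSO ≤0.1%. Fixed 120 h; O4 ICC + Hoechst, HCI. Readout: mean oligodendrocyte distance from sphere edge / radial glia distance.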

[15] = IUF_NPC2a_radial_glia_migration_120hr: Leibniz Research Institute for Environmental Medicine (IUF) 120-hour Neural Progenitor Cell Migration Assay for Radial Glia Migration (NPC2a) (AID 2284298)
Procedure, shortened: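 Hoechst-stained nuclei imaged at 120 h; algorithm maps sphere core by densest nuclei, sets migration edge at density threshold, gives radial glia migration distance (um) per well vs DMSO. hNPC spheres (0.3 mm), PDL/laminin, DMEM/F12 3:1 + 1% N2.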

[16] = IUF_NPC2a_radial_glia_migration_72hr: Leibniz Research Institute for Environmental Medicine (IUF) 72-hour Neural Progenitor Cell Migration Assay for Radial Glia Migration (NPC2a) (AID 2284299)
Procedure, shortened: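 Single 0.3 mm neurospheres were plated per well in N2 differentiation medium and exposed from the start of differentiation. After 72 hours, brightfield images were taken and radial glia migration from the sphere core edge was measured manually in four directions, averaged per well.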

[17] = IUF_NPC2b_neuronal_migration_120hr: Leibniz Research Institute for Environmental Medicine (IUF) 120-hour Neural Progenitor Cell Migration Assay for Neuron Migration (NPC2b) (AID 2284300)
Procedure, shortened: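 hNPC spheres, PDL/laminin, DMEM:F12 3:1 + 1% N2, 37C/5% CO2; 7 concentrations + solvent control (DMSO ≤0.1%), 5 d exposure, half-feed day 3. Fix 120 h, TUBB3 ICC, HCI: mean neuron migration distance ÷ glia distance.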

[18] = IUF_NPC3_neuronal_differentiation_120hr: Leibniz Research Institute for Environmental Medicine (IUF) 120-hour Neuronal Differentiation Assay (NPC3) (AID 2284301)
Procedure, shortened: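 Value is percent TUBB3-positive neurons among Hoechst-stained nuclei in the migration area, scored by trained CNN after 120 h differentiation. Primary hNPC spheres on poly-D-lysine/laminin, N2 medium, continuous dosing from day 0, half-refeed day 3; DMSO reference.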

[19] = IUF_NPC5_oligodendrocyte_differentiation_120hr: Leibniz Research Institute for Environmental Medicine (IUF) 120-hour Oligodendrocyte Differentiation Assay (NPC5) (AID 2284304; active = hit-call score of the fitted dose curve at least 0.9, where 1 is the maximum;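 also: primary human fetal neural progenitor spheres plated to migrate and differentiate; share of O4-positive cells among Hoechst nuclei found by CNN image analysis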)
Procedure, shortened: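 hNPC spheres, fetal cortex GW 16-19; PDL/laminin, DMEM:F12 3:1 + 1% N2, 37C/5% CO2; 7 concentrations + solvent control, 5 d exposure, half-change day 3. Readout: %O4+ of Hoechst+ nuclei in migration area, CNN classification; DMSO baseline.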

[20] = IUF_NPC4_neurite_area_120hr: Leibniz Research Institute for Environmental Medicine (IUF) 120-hour Neuronal Morphology Assay for Neurite Area (NPC4) (AID 2284305; active = hit-call score of the fitted dose curve at least 0.9, where 1 is the maximum)
Procedure, shortened: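 Neurite area (pixels, nuclei excluded) of TUBB3-positive neurons from hNPC spheres differentiating 5 days under continuous exposure at 37 C, 5% CO2. High-content imaging; loss of signal versus DMSO control across 7 concentrations.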

[21] = IUF_NPC2-5_cytotoxicity_72hr: Cytotoxicity Assessment at 72 hours in the Leibniz Research Institute for Environmental Medicine (IUF) Neural Progenitor Cell Migration and Differentiation Assay for Cytotoxicity (NPC2-5) (AID 2284306; active = hit-call score of the fitted dose curve at least 0.9, where 1 is the maximum;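 also: LDH release into supernatant measured by resorufin fluorescence marking membrane damage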)
Procedure, shortened: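 Membrane-integrity cytotoxicity at 72 h, read as LDH-driven resorufin fluorescence in supernatant. hNPC spheres from fetal cortex differentiate on coated plates in N2 medium, 37C, 5% CO2; seven serial compound concentrations plus solvent control (DMSO ≤0.1%).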

[22] = IUF_NPC2-5_cytotoxicity_120hr: Cytotoxicity Assessment at 120 hours in the Leibniz Research Institute for Environmental Medicine (IUF) Neural Progenitor Cell Migration and Differentiation Assay (NPC2-5) (AID 2284307; active = hit-call score of the fitted dose curve at least 0.9, where 1 is the maximum)
Procedure, shortened: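 hNPC spheres on PDL/laminin, N2 medium, 37C; 7 concs + solvent control, DMSO ≤0.1%; 5-day exposure, half medium changed day 3. LDH in supernatant at 120 h, resazurin→resorufin fluorescence, gain-of-signal.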

[23] = IUF_NPC2-5_cell_number_120hr: Cell Number Assessment at 120 hours in the Leibniz Research Institute for Environmental Medicine (IUF) Neural Progenitor Cell Migration and Differentiation Assay (NPC2-5) (AID 2284308);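 also: count of Hoechst-stained nuclei in migration zone around plated human neural progenitor spheres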
Procedure, shortened: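 Hoechst-stained nuclei within the migration area were counted by automated high content imaging after 120 h. Single hNPC spheres differentiated on poly-D-lysine/laminin in DMEM/F12 (3:1) with 1% N2, compound present throughout, DMSO ≤0.1%.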

[24] = IUF_NPC2-5_viability_120hr: Viability Assessment at 120 hours in the Leibniz Research Institute for Environmental Medicine (IUF) Neural Progenitor Cell Migration and Differentiation Assay (NPC2-5) (AID 2284312)
Procedure, shortened: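 Alamar blue resorufin fluorescence read after 5 days of differentiation, with compound present from day 0 and replenished at day 3. Primary hNPC spheres on laminin-coated plates, 37C; seven concentrations plus solvent control, fitted against DMSO.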

Measured: AC50

O=[As]O
active: [1] 6.45 µM | [2] 5 µM | [3] 5 µM | [4] 5.09 µM | [5] 4.47 µM | [6] 4.43 µM | [7] 5 µM | [8] 2.79 µM | [9] 3.59 µM | [10] 2.61 µM | [11] 3.8 µM | [12] 6.1 µM | [13] 2.74 µM | [15] 0.805 µM
inactive: [14] | [16] | [17] | [18] | [19] | [20] | [21] | [22] | [23] | [24]
